Data taken from PubChem BioAssay (EPA / NIEHS).
Records with an inconclusive call do not appear. Calls of active or inactive are those of the source. The calls were made as follows: active = hit-call score of the fitted dose curve at least 0.9, where 1 is the maximum; inconclusive = response in the unintended direction; inactive = score below 0.9.

What follows are compounds tested against human Phosphoinositide 3-kinase alpha (PI3Ka), PIK3CA (gene 5290) (UniProt P42336) (assay: NVS_ENZ_hPI3Ka: NovaScreen (NVS) Enzymatic Assay for human Phosphoinositide 3-kinase alpha (PI3Ka) (AID 2283196)).
Sequence of human Phosphoinositide 3-kinase alpha (PI3Ka), PIK3CA (gene 5290) (P42336 whole entry, looked up): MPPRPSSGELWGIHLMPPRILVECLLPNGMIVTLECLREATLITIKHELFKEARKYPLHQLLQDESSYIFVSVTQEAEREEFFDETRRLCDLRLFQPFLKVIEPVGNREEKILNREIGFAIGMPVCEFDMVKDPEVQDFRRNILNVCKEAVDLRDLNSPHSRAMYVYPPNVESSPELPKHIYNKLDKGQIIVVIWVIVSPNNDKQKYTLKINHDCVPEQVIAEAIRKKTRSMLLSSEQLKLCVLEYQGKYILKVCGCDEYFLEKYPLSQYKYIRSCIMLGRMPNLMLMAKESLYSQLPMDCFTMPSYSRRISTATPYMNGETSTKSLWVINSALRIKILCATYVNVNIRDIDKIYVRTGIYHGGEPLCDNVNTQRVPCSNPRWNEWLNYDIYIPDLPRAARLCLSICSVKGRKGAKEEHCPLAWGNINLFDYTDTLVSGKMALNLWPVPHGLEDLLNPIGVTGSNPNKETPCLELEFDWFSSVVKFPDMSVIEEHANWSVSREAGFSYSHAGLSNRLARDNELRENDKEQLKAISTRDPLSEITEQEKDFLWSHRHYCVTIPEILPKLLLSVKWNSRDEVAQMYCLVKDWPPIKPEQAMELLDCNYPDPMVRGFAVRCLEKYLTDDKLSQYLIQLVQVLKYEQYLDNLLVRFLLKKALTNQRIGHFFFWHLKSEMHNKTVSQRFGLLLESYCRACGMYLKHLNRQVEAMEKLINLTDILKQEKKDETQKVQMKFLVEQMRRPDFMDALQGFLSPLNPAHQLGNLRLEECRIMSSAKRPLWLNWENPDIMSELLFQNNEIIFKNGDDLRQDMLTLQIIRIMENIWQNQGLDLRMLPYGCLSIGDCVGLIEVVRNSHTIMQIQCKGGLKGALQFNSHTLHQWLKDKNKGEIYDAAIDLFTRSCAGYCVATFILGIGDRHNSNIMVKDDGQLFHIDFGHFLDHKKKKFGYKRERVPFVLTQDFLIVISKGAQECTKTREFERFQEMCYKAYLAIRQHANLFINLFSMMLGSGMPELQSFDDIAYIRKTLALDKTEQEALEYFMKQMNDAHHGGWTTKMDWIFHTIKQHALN
Protocol: NVS_ENZ_hPI3Ka is a biochemical, single-readout assay that uses extracted gene-proteins in a cell-free assay. Measurements were taken 1 hour after chemical dosing in a 384-well plate.NVS_ENZ_hPI3Ka is one of one assay component(s) measured or calculated from the NVS_ENZ_hPI3Ka assay. It is designed to make measurements of enzyme activity, a form of enzyme reporter, as detected with fluorescence intensity signals by Fluorescence and electrophoretic mobility shift technology.Data from the assay component NVS_ENZ_hPI3Ka was analyzed into 1 assay endpoint. This assay endpoint, NVS_ENZ_hPI3Ka, was analyzed in the positive analysis fitting direction relative to DMSO as the negative control and baseline of activity. Using a type of enzyme reporter, loss-of-signal activity can be used to understand changes in the enzymatic activity as they relate to the gene PIK3CA. Furthermore, this assay endpoint can be referred to as a primary readout, because this assay has produced multiple assay endpoints where this one serves a enzymatic activity function. To generalize the intended target to other relatable targets, this assay endpoint is annotated to the kinase intended target family, where the subfamily is phosphoinositol kinase.
Binding assays used specific radioligands (tritiated, iodinated) with non-radioactive competitive displacement ligands in agonist or antagonist protocols (as indicated) and various reference compounds and inhibitors to titrate specific binding to receptors and transporters. Most enzyme assays (CYPs, kinases, phosphatases, proteases, HDACs) used recombinant protein and specific substrates (fluorescence mostly, some colorimetric and radioactive) and inhibitors, followed by a biochemical separation of substrate and product. All assays for the biochemical HTS were initially run in duplicate at a single concentration (10 uM for CYP450 assays and 25 uM for all others). Assay-chemical combinations meeting a pre-defined threshold (e.g., 30% inhibition and other criteria defined below) were then run in singleton concentration-response format with maximum concentration of 20 uM for CYPs and 50 uM for all others. Each assay was run with positive and negative controls, and concurrent controls on every plate. The follow-up (secondary) screen tested active chemical-pairs in concentration series, as well as a few additional assays not tested in the primary screen, some selected negative inactives, and several cases re-run in the concentration series for confirmatory purposes.
With CCOC(=O)CCN(SN(C)C(=O)Oc1cccc2c1OC(C)(C)C2)C(C)C the outcome was “inactive”.
For Nc1c(Oc2ccccc2)cc(O)c2c1C(=O)c1ccccc1C2=O, the AC50 was 3.26 µM (active).
C=CC(=O)NC(C)(C)CC(C)=O was tested, and the outcome was “inactive”.
With Nc1nc(N)nc(Cl)n1 the outcome was “inactive”.
In the case of Oc1ccc(Cc2ccc(O)cc2)cc1, the outcome is reported as “inactive”.
In the case of Cc1cc(C(C)(C)c2ccc(O)c(C)c2)ccc1O, the AC50 is reported as 5.25 µM (active).
For CC[N+](CC)(CC)CC, the outcome was “inactive”.
O=C(O)C1(c2ccc3c(c2)OC[C@H](Cc2ccc(-c4ccccc4)cc2)[C@H]3O)CCCC1 was tested, and the outcome was “inactive”.
For O=c1oc2ccccc2c(O)c1C(CC(O)c1ccc(-c2ccc(Br)cc2)cc1)c1ccccc1 (stereo not given), the AC50 was 5.19 µM (active).
For CCC(C)(C#N)N=NC(C)(C#N)CC (stereo not given), the outcome was “inactive”.
CCCCCCCCCCCCc1cccc(S(=O)(=O)O)c1 was tested, and the AC50 was 7.17 µM (active).
For C=CCCl, the outcome was “inactive”.
With CC(C)[N+](=O)[O-] the outcome was “inactive”.
With O=C1c2ccccc2C(=O)C1C(=O)C(c1ccccc1)c1ccc(Cl)cc1 (stereo not given) the AC50 was 16.8 µM (active).
With O=[N+]([O-])c1ccc(Nc2ccccc2)cc1 the outcome was “inactive”.
